Experimental data reported in the supplement of paper PMC4466140.

Biological target: AgAbp1
Assay: SPOT peptide array binding signal intensity (averaged, normalized) (arbitrary units (background-subtracted, floor 0; scale differs between SH3 domains)); higher = stronger binding of the SH3 domain to the peptide
How it was run: (§1)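 Four yeast species supplied the SH3 domains, which were expressed as GST fusions in E. coli BL21(DE3) and purified on glutathione Sepharose. Incubation with cellulose membranes carrying synthetic 15-mer peptides, cysteines exchanged for serines, ran overnight at 4°C at 10 μg/ml in TBS-based blocking buffer. Binding signal is reported as normalized, background-subtracted spot intensity averaged over replicates, in arbitrary units not shared between domains.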

Binder	SPOT peptide array binding signal intensity
NENKKLPPAPTVFGL	≤ 0

Biological target: AgBbc1
Assay: as above
How it was run: as §1

Binder	SPOT peptide array binding signal intensity
NENKKLPPAPTVFGL	≤ 0

Biological target: AgBem1-D1
Assay: as above
How it was run: as §1

Binder	SPOT peptide array binding signal intensity
NENKKLPPAPTVFGL	≤ 0

Biological target: AgBzz1-D1
Assay: as above
How it was run: as §1

Binder	SPOT peptide array binding signal intensity
NENKKLPPAPTVFGL	27

Biological target: AgBzz1-D2
Assay: as above
How it was run: as §1

Binder	SPOT peptide array binding signal intensity
NENKKLPPAPTVFGL	35

Biological target: AgCyk3
Assay: as above
How it was run: as §1

Binder	SPOT peptide array binding signal intensity
NENKKLPPAPTVFGL	≤ 0

Biological target: AgFus1
Assay: as above
How it was run: as §1

Binder	SPOT peptide array binding signal intensity
NENKKLPPAPTVFGL	≤ 0

Biological target: AgHof1
Assay: as above
How it was run: as §1

Binder	SPOT peptide array binding signal intensity
NENKKLPPAPTVFGL	19.5

Biological target: AgHse1
Assay: as above
How it was run: as §1

Binder	SPOT peptide array binding signal intensity
NENKKLPPAPTVFGL	72

Biological target: AgLsb1
Assay: as above
How it was run: as §1

Binder	SPOT peptide array binding signal intensity
NENKKLPPAPTVFGL	≤ 0

Biological target: AgLsb4
Assay: as above
How it was run: as §1

Binder	SPOT peptide array binding signal intensity
NENKKLPPAPTVFGL	25

Biological target: AgMyo5
Assay: as above
How it was run: as §1

Binder	SPOT peptide array binding signal intensity
NENKKLPPAPTVFGL	≤ 0

Biological target: AgNbp2
Assay: as above
How it was run: as §1

Binder	SPOT peptide array binding signal intensity
NENKKLPPAPTVFGL	≤ 0

Biological target: AgRvs167
Assay: as above
How it was run: as §1

Binder	SPOT peptide array binding signal intensity
NENKKLPPAPTVFGL	6.17

Biological target: AgSho1
Assay: as above
How it was run: as §1

Binder	SPOT peptide array binding signal intensity
NENKKLPPAPTVFGL	1550

Biological target: AgSla1-D1-D2
Assay: as above
How it was run: as §1

Binder	SPOT peptide array binding signal intensity
NENKKLPPAPTVFGL	4

Biological target: AgSla1-D3
Assay: as above
How it was run: as §1

Binder	SPOT peptide array binding signal intensity
NENKKLPPAPTVFGL	1.5

Biological target: CaAbp1-D1
Assay: as above
How it was run: as §1

Binder	SPOT peptide array binding signal intensity
NENKKLPPAPTVFGL	≤ 0

Biological target: CaAbp1-D2
Assay: as above
How it was run: as §1

Binder	SPOT peptide array binding signal intensity
NENKKLPPAPTVFGL	3

Biological target: CaBbc1
Assay: as above
How it was run: as §1

Binder	SPOT peptide array binding signal intensity
NENKKLPPAPTVFGL	≤ 0

Biological target: CaBem1-D1
Assay: as above
How it was run: as §1

Binder	SPOT peptide array binding signal intensity
NENKKLPPAPTVFGL	≤ 0

Biological target: CaBzz1-D1
Assay: as above
How it was run: as §1

Binder	SPOT peptide array binding signal intensity
NENKKLPPAPTVFGL	3.5

Biological target: CaBzz1-D2
Assay: as above
How it was run: as §1

Binder	SPOT peptide array binding signal intensity
NENKKLPPAPTVFGL	1.5

Biological target: CaCyk3
Assay: as above
How it was run: as §1

Binder	SPOT peptide array binding signal intensity
NENKKLPPAPTVFGL	≤ 0

Biological target: CaFus1
Assay: as above
How it was run: as §1

Binder	SPOT peptide array binding signal intensity
NENKKLPPAPTVFGL	36.5

Biological target: CaHof1
Assay: as above
How it was run: as §1

Binder	SPOT peptide array binding signal intensity
NENKKLPPAPTVFGL	0.25

Biological target: CaHse1
Assay: as above
How it was run: as §1

Binder	SPOT peptide array binding signal intensity
NENKKLPPAPTVFGL	≤ 0

Biological target: CaLsb1
Assay: as above
How it was run: as §1

Binder	SPOT peptide array binding signal intensity
NENKKLPPAPTVFGL	1.5

Biological target: CaLsb4
Assay: as above
How it was run: as §1

Binder	SPOT peptide array binding signal intensity
NENKKLPPAPTVFGL	≤ 0

Biological target: CaMyo5
Assay: as above
How it was run: as §1

Binder	SPOT peptide array binding signal intensity
NENKKLPPAPTVFGL	≤ 0

Biological target: CaNbp2
Assay: as above
How it was run: as §1

Binder	SPOT peptide array binding signal intensity
NENKKLPPAPTVFGL	≤ 0

Biological target: CaRvs167
Assay: as above
How it was run: as §1

Binder	SPOT peptide array binding signal intensity
NENKKLPPAPTVFGL	1.17

Biological target: CaRvs167-3
Assay: as above
How it was run: as §1

Binder	SPOT peptide array binding signal intensity
NENKKLPPAPTVFGL	≤ 0

Biological target: CaSho1
Assay: as above
How it was run: as §1

Binder	SPOT peptide array binding signal intensity
NENKKLPPAPTVFGL	398

Biological target: CaSla1-D1-D2
Assay: as above
How it was run: as §1

Binder	SPOT peptide array binding signal intensity
NENKKLPPAPTVFGL	≤ 0

Biological target: CaSla1-D3
Assay: as above
How it was run: as §1

Binder	SPOT peptide array binding signal intensity
NENKKLPPAPTVFGL	3.5

Biological target: ScAbp1
Assay: as above
How it was run: as §1

Binder	SPOT peptide array binding signal intensity
NENKKLPPAPTVFGL	≤ 0

Biological target: ScBbc1
Assay: as above
How it was run: as §1

Binder	SPOT peptide array binding signal intensity
NENKKLPPAPTVFGL	≤ 0

Biological target: ScBem1-D1
Assay: as above
How it was run: as §1

Binder	SPOT peptide array binding signal intensity
NENKKLPPAPTVFGL	1

Biological target: ScBzz1-D1
Assay: as above
How it was run: as §1

Binder	SPOT peptide array binding signal intensity
NENKKLPPAPTVFGL	11

Biological target: ScBzz1-D2
Assay: as above
How it was run: as §1

Binder	SPOT peptide array binding signal intensity
NENKKLPPAPTVFGL	6

Biological target: ScCyk3
Assay: as above
How it was run: as §1

Binder	SPOT peptide array binding signal intensity
NENKKLPPAPTVFGL	1

Biological target: ScFus1
Assay: as above
How it was run: as §1

Binder	SPOT peptide array binding signal intensity
NENKKLPPAPTVFGL	8

Biological target: ScHof1
Assay: as above
How it was run: as §1

Binder	SPOT peptide array binding signal intensity
NENKKLPPAPTVFGL	6

Biological target: ScHse1
Assay: as above
How it was run: as §1

Binder	SPOT peptide array binding signal intensity
NENKKLPPAPTVFGL	6.5

Biological target: ScLsb1
Assay: as above
How it was run: as §1

Binder	SPOT peptide array binding signal intensity
NENKKLPPAPTVFGL	≤ 0

Biological target: ScLsb2
Assay: as above
How it was run: as §1

Binder	SPOT peptide array binding signal intensity
NENKKLPPAPTVFGL	≤ 0

Biological target: ScLsb3
Assay: as above
How it was run: as §1

Binder	SPOT peptide array binding signal intensity
NENKKLPPAPTVFGL	≤ 0

Biological target: ScLsb4
Assay: as above
How it was run: as §1

Binder	SPOT peptide array binding signal intensity
NENKKLPPAPTVFGL	6

Biological target: ScMyo3
Assay: as above
How it was run: as §1

Binder	SPOT peptide array binding signal intensity
NENKKLPPAPTVFGL	≤ 0

Biological target: ScMyo5
Assay: as above
How it was run: as §1

Binder	SPOT peptide array binding signal intensity
NENKKLPPAPTVFGL	≤ 0

Biological target: ScNbp2
Assay: as above
How it was run: as §1

Binder	SPOT peptide array binding signal intensity
NENKKLPPAPTVFGL	≤ 0

Biological target: ScPex13
Assay: as above
How it was run: as §1

Binder	SPOT peptide array binding signal intensity
NENKKLPPAPTVFGL	254

Biological target: ScRvs167
Assay: as above
How it was run: as §1

Binder	SPOT peptide array binding signal intensity
NENKKLPPAPTVFGL	0.167

Biological target: ScSho1
Assay: as above
How it was run: as §1

Binder	SPOT peptide array binding signal intensity
NENKKLPPAPTVFGL	2310

Biological target: ScSla1-D1-D2
Assay: as above
How it was run: as §1

Binder	SPOT peptide array binding signal intensity
NENKKLPPAPTVFGL	≤ 0

Biological target: ScSla1-D3
Assay: as above
How it was run: as §1

Binder	SPOT peptide array binding signal intensity
NENKKLPPAPTVFGL	4.5

Biological target: SpAbp1-D1
Assay: as above
How it was run: as §1

Binder	SPOT peptide array binding signal intensity
NENKKLPPAPTVFGL	≤ 0

Biological target: SpBbc1
Assay: as above
How it was run: as §1

Binder	SPOT peptide array binding signal intensity
NENKKLPPAPTVFGL	4.5

Biological target: SpBzz1-D1
Assay: as above
How it was run: as §1

Binder	SPOT peptide array binding signal intensity
NENKKLPPAPTVFGL	126

Biological target: SpBzz1-D2
Assay: as above
How it was run: as §1

Binder	SPOT peptide array binding signal intensity
NENKKLPPAPTVFGL	0.25
QLMKNLPKIPLLNDI	10.8

Biological target: SpCyk3
Assay: as above
How it was run: as §1

Binder	SPOT peptide array binding signal intensity
NENKKLPPAPTVFGL	2.5
QLMKNLPKIPLLNDI	4

Biological target: SpHof1
Assay: as above
How it was run: as §1

Binder	SPOT peptide array binding signal intensity
NENKKLPPAPTVFGL	49.8
QLMKNLPKIPLLNDI	369

Biological target: SpHof1-2
Assay: as above
How it was run: as §1

Binder	SPOT peptide array binding signal intensity
NENKKLPPAPTVFGL	344
QLMKNLPKIPLLNDI	1050

Biological target: SpHof1-3
Assay: as above
How it was run: as §1

Binder	SPOT peptide array binding signal intensity
NENKKLPPAPTVFGL	166
QLMKNLPKIPLLNDI	970

Biological target: SpHse1
Assay: as above
How it was run: as §1

Binder	SPOT peptide array binding signal intensity
NENKKLPPAPTVFGL	71.8
QLMKNLPKIPLLNDI	206

Biological target: SpLsb1
Assay: as above
How it was run: as §1

Binder	SPOT peptide array binding signal intensity
NENKKLPPAPTVFGL	0.5
QLMKNLPKIPLLNDI	1

Biological target: SpLsb4
Assay: as above
How it was run: as §1

Binder	SPOT peptide array binding signal intensity
NENKKLPPAPTVFGL	≤ 0
QLMKNLPKIPLLNDI	628

Biological target: SpMyo1
Assay: as above
How it was run: as §1

Binder	SPOT peptide array binding signal intensity
NENKKLPPAPTVFGL	≤ 0
QLMKNLPKIPLLNDI	106

Biological target: SpNbp2
Assay: as above
How it was run: as §1

Binder	SPOT peptide array binding signal intensity
NENKKLPPAPTVFGL	≤ 0
QLMKNLPKIPLLNDI	88

Biological target: SpPex13
Assay: as above
How it was run: as §1

Binder	SPOT peptide array binding signal intensity
NENKKLPPAPTVFGL	≤ 0
QLMKNLPKIPLLNDI	146

Biological target: SpRvs167
Assay: as above
How it was run: as §1

Binder	SPOT peptide array binding signal intensity
NENKKLPPAPTVFGL	0.333
QLMKNLPKIPLLNDI	22.8

Biological target: SpSla1-D1-D2
Assay: as above
How it was run: as §1

Binder	SPOT peptide array binding signal intensity
NENKKLPPAPTVFGL	8
QLMKNLPKIPLLNDI	20.5

Biological target: SpSla1-D3
Assay: as above
How it was run: as §1

Binder	SPOT peptide array binding signal intensity
NENKKLPPAPTVFGL	1.5
QLMKNLPKIPLLNDI	251
